What was measured:
Experiment in all cases: PBM binding z-score (relative to random genomic background probes); higher = stronger binding; sequences stand for … in GC…GCGATTGACAGCGTAGAATGAAGG
[1] = system: PPARg:RXRa DBDmut IVT, anti-RXR (DBD mutation: RXRa K156A/R161A, NR concentration 270 nM, RXRa partner concentration 90 nM)
Method in brief: (§1)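 Binding z-scores were set against random background probes. The data came from custom Agilent 4×180K protein-binding microarrays carrying double-stranded probes with 34-nt variable regions, incubated 1 h with ligand-free nuclear receptor dimers. Partner-specific antibodies detected binding, and scanned fluorescence was regression-normalized.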

[2] = system: PPARg:RXRa IVT, anti-PPARg (NR concentration 270 nM, RXRa partner concentration 90 nM)
Method in brief: as §1

[3] = system: PPARg DBDmut:RXRa IVT, anti-PPARg (DBD mutation: PPARg1 K132A/R137A, NR concentration 270 nM, RXRa partner concentration 90 nM)
Method in brief: as §1

[4] = system: PPARg DBDmut IVT, anti-PPARg (DBD mutation: PPARg1 K132A/R137A, NR concentration 270 nM)
Method in brief: as §1

[5] = system: PPARg homodimer (NR concentration 180 nM)
Method in brief: as §1

[6] = system: PXR:RXRa (NR concentration 270 nM, RXRa partner concentration 90 nM)
Method in brief: as §1

[7] = system: PXR homodimer (NR concentration 270 nM)
Method in brief: as §1

[8] = system: RARa:RXR (NR concentration 270 nM, RXRa partner concentration 90 nM)
Method in brief: as §1

[9] = system: RARa homodimer (NR concentration 270 nM)
Method in brief: as §1

[10] = system: RARb:RXRa (NR concentration 270 nM, RXRa partner concentration 90 nM)
Method in brief: as §1

Sequence	PBM binding z-score [1]	PBM binding z-score [2]	PBM binding z-score [3]	PBM binding z-score [4]	PBM binding z-score [5]	PBM binding z-score [6]	PBM binding z-score [7]	PBM binding z-score [8]	PBM binding z-score [9]	PBM binding z-score [10]
ATCGAAAGGTCGAAGGAGAGTATACCCACCCGAA	-0.0352	1.35	0.946	0.145	1.41	2.39	0.0516	3.11	0.728	3.62
ATCTCTAGGTAAATGTTCAGTGAATCCCGAGGAT	2.02	1.64	1.6	0.892	0.258	-0.0966	0.236	0.0149	0.709	0.211
CCTACTGGGCCAACAAGGTCATTGATGCCGATAA	3.7	4.68	-0.0965	-0.198	2.24	3.92	3.62	3.64	0.0671	2.8
ACTCGGAGGACAGAGGTCAGAGCTACGCCAGTGA	0.205	2.43	-0.153	-0.704	1.89	3.17	0.328	3.9	0.568	3.57
TTACCAAAGTGAAAGGTCGTTGATGCACGCCTTG	-0.147	1.43	0.177	0.436	1.39	2.3	0.329	2.39	-0.107	1.86
GCTAGTGGGTCAGTAAAAGGTCACACACCGGTCG	6.37	6.63	1.17	1.14	6.87	5.62	1.8	7.01	2.96	5.12
CGAACTAGGTCAACGACAGTGAATCTCCGCACGC	7.66	7.96	4.33	5.05	2.87	0.983	-0.0485	1.99	-0.0648	3.83
ACTAATTGGTCAGCTGAGGTCACACACAATTCGG	1.58	2.86	1.1	1.2	2.75	5.67	1.67	4.72	1.56	3.91
CGAACTAGGTAAAGGACAGTGAATCTCCGCACGC	5.6	4.4	0.46	-0.605	0.363	-0.407	-0.167	-0.453	-0.188	1.21
CCTTACGGGTCACTTACAGGTTATAGCATTTGGA	3.22	3.45	0.739	0.78	2.43	3.37	0.26	4.24	1.28	3.65
TCTAGCTGGTCACGGAGGTCACACACGACGGGTA	1.56	3.5	0.457	0.217	3.03	4.91	0.955	5.08	1.08	3.81
GATACAGGGTCAGCTAGAGGGCAGAGTATGGAAA	1.36	2.69	1.37	0.18	4.2	4.38	0.747	5.63	1.68	4.51
ATCGAATGGTCGTGAGGTGAGTATACAGAAAGGC	-0.654	0.348	0.375	-0.00822	0.181	-0.104	0.00681	0.113	0.259	0.464
TAGCCTAGGTCATGCGGGCCAGCATAGTGTCGGC	1.81	2.94	0.0937	-0.357	1.08	1.52	-0.642	2.1	-0.53	3.59
CGTCCAAGGTCAATGCTAGCTCAGTGAAAGCATT	3.17	3.23	-0.245	-0.858	0.0664	3.48	0.507	3.92	0.334	5.02
TAGCCTAGGTCATAGGCCAGTATACCACGCGAAC	1.31	3.09	0.284	-0.111	1.91	1.47	-0.481	2.66	-0.0614	3.66
TCTGCTGGGTCAACGATGGTCAGCTAATCTGCTA	3.36	3.7	1.06	0.239	0.518	1.46	-1.34	2.07	-1.24	3.6
CCTCGGAGGTCAGAAGGTCAGAGCTGTCCGCTTT	2.53	3.5	-1.11	-1.86	5.71	4.71	0.603	6.73	0.835	5.16
TGACTGAGGTTAAAGATCAGGGAACGTGGCGTCG	-0.162	1.61	0.314	0.079	0.216	2.03	-0.418	2.68	-0.102	2.05
CCTAGTTGGGCAGGAGGTCACACACCGGATATGA	0.343	2.59	-0.448	-0.00376	2.16	3.77	0.916	3.7	1.59	3.15
AATACAGGGTGATCGTAGGCCAGAGTACGCACAG	0.342	1.51	0.927	0.662	0.342	0.0587	0.139	0.29	0.275	0.432
CCTTACGGGTCAGGGTTATAGCACGGGTGGTACG	0.748	2.22	-0.0775	-0.847	1.81	2.25	-0.00485	3.06	0.308	3.41
CGTCCAAGGTCAATTCTAGGTCAGTGAAAGCATT	3.48	4.72	0.615	0.0326	7.64	4.96	1.82	6.11	1.9	5.19
TAGCCTAAGTCATGGGCCAGTATACCACGCGAAC	-0.872	-0.144	-0.174	-0.856	-0.397	-0.259	-0.135	0.041	-0.286	0.0943
AGAATGAGGTTACACGTAGATCAGGGAAGAAAGT	4.19	3.53	1.09	0.468	1.27	1.36	-0.00272	1.84	0.499	2.07

From the supplement of paper PMC6555819
